Assay results reported in PubChem BioAssay (NCI).
Compounds without any hit were thinned out: in the full panel of roughly 79,000, 15% have a hit. Rule as the data show it: active = growth inhibition above about 70%; inactive = the rest.

Legend:
[1] = NCI Yeast Anticancer Drug Screen. Data for the rad50 strain (AID 155);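 also: 0% = growth of vehicle-only cultures of the same strain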; conditions: S. cerevisiae rad50 strain growth inhibition; at 50.0 µM; active compounds read high
Summary of the method: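 Inhibition values express reduced yeast growth in compound-treated cultures relative to vehicle-treated controls.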

[2] = NCI Yeast Anticancer Drug Screen. Data for the mec2-1 strain (AID 157); conditions: S. cerevisiae mec2-1 strain, at 50.0 µM, active compounds read high
Summary of the method: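 Each compound was tested on mec2-1 yeast, a strain altered in DNA damage repair or cell cycle control. Growth inhibition is reported relative to vehicle.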

[3] = NCI Yeast Anticancer Drug Screen. Data for the sgs1 mgt1 strain (AID 161);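 also: 0% = growth of cultures given vehicle only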; conditions: S. cerevisiae sgs1 mgt1 strain, at 50.0 µM, active compounds read high
Summary of the method: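 Test agents were incubated with a DNA-repair-mutant yeast strain. Growth was then read and compared against vehicle-treated controls.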

[4] = NCI Yeast Anticancer Drug Screen. Data for the cln2 rad14 strain (AID 165);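 also: 0% = growth equal to vehicle treated cultures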; conditions: S. cerevisiae cln2 rad14 strain, at 50.0 µM, active compounds read high
Summary of the method: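 Test compounds were added to cln2 rad14 yeast cultures; inhibition of growth was then determined by comparison with vehicle treatment.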

[5] = NCI Yeast Anticancer Drug Screen. Data for the bub3 strain (AID 167); conditions: S. cerevisiae bub3 mutant strain, at 50.0 µM, active compounds read high
Summary of the method: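 Steps: expose the mutant yeast strain to compound; grow alongside vehicle-treated cultures; measure growth; express inhibition against the vehicle cultures.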

[6] = NCI Yeast Anticancer Drug Screen. Data for the mlh1 rad18 strain (AID 175); conditions: S. cerevisiae mlh1 rad18 strain growth inhibition; at 50.0 µM; active compounds read high
Summary of the method: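 Inhibition values reflect reduced growth of mutant yeast versus vehicle-treated controls following compound exposure; the mutations affect DNA damage repair.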

Measured: growth inhibition

CC1=NN(C(=O)Cc2ccccc2)C(=O)/C1=C\c1ccc([N+](=O)[O-])cc1
inactive: [1] -38.2% | [2] -41.5% | [3] -52.4% | [4] -26.4% | [5] -55% | [6] -55.8%

Nc1nc(N)c2nc3c(nc2n1)CCCCCC3
inactive: [1] 4.25% | [2] -4% | [3] 4.25% | [4] -19.4% | [5] -3.2% | [6] 2.55%

COc1cc(-c2cc(OC)c(N=N/C(=N/Nc3ccc([N+](=O)[O-])cc3)c3ccc([N+](=O)[O-])cc3)cc2Cl)c(Cl)cc1N=N/C(=N\Nc1ccc([N+](=O)[O-])cc1)c1ccc([N+](=O)[O-])cc1
inactive: [1] 7.9% | [2] 9.65% | [3] -5.95% | [4] -21.2% | [5] -14.2% | [6] -13.8%

Cc1c(/C=N/N(C)C)oc2c1cc(O)c1ncccc12
inactive: [1] 2.95% | [2] -4.4% | [3] 20.4% | [4] -1.9% | [5] 4.65% | [6] 2.35%

COc1ccc(C(=O)CC2=NC3NN(c4ccccc4)C(=O)C3=C2CC(=O)c2ccc(OC)cc2)cc1 (stereo unspecified)
inactive: [1] 48.1% | [2] 32.1% | [3] 55.5% | [4] 23.8% | [5] -2.25% | [6] 31.8%

Cc1cc2c(=O)cc(-c3ccc(C(=O)O)cc3)oc2c(C(=O)O)c1C
inactive: [1] 7.1% | [2] 4.3% | [3] 22.8% | [4] 29.8% | [5] 5.7% | [6] 10.5%

CCc1cc2c(c3c1CCCC3=O)CC1(Cc3ccc(C(=O)OC)cc3C1)C2 (stereo unspecified)
inactive: [1] -8.05% | [2] -28.9% | [3] -7.6% | [4] -20.6% | [5] -8.95% | [6] -39.7%

N=S(=O)(c1ccccc1)c1ccccc1[N+](=O)[O-] (stereo unspecified)
inactive: [1] 41.4% | [2] 17.9% | [3] 56% | [4] 49.5% | [5] 19.5% | [6] 57.2%

CCOc1nc(N)nc(C)c1N=Nc1ccc(C)cc1
inactive: [1] 1.75% | [2] -8.45% | [3] -4.5% | [4] -34.4% | [5] -5.05% | [6] 2.45%

CN(C)C(=O)c1cccc([N+](=O)[O-])c1
inactive: [1] 1% | [2] -3.5% | [3] -4.65% | [4] 2.65% | [5] 13.2% | [6] 31.9%

O=C1c2ccccc2C(=O)N1C1(C(=O)NC2(C(=O)O)CCCC2)CCCC1
inactive: [1] -2.5% | [2] -7.8% | [3] -37.8% | [4] 2.6% | [5] -38.1% | [6] -8.6%

O=C1c2c(nc3ccccc3c2-c2ccccc2)CN1Nc1ccccn1
inactive: [1] -2.5% | [2] -4.1% | [3] 6.8% | [4] 12.8% | [5] -5.7% | [6] -33.9%

CCN(CC)CCN(C(=Nc1ccccc1)N1CCOCC1)c1ccccc1
inactive: [1] -19.8% | [2] -40.5% | [3] 3.6% | [4] -3.8% | [5] 4.8% | [6] -11.9%

COc1ccc(C2=CSc3ccccc3N2)cc1
inactive: [1] 11.2% | [2] 15.8% | [3] 42.3% | [4] 6.1% | [5] 36.3% | [6] 11.4%

OC1CCCN(CCNN2CCCC2)C1 (stereo unspecified)
inactive: [1] 17.9% | [2] 9.65% | [3] 15.4% | [4] 31.1% | [5] 2.35% | [6] 15.3%

O=c1[nH]c2cc(Cl)ccc2nc1/C=C(\O)c1ccc(F)cc1
inactive: [1] 23.1% | [2] 17.6% | [3] 17.2% | [4] 8.2% | [5] -6.3% | [6] 27.4%

COc1cc(/C=C/C(=O)NCCCCN)ccc1O
inactive: [1] 19.6% | [2] 8.9% | [3] 21.8% | [4] 9.6% | [5] 13% | [6] 19.7%

CC(O)C(=O)N1CCOCC1 (stereo unspecified)
inactive: [1] 3.5% | [2] -3.65% | [3] -0.7% | [4] -24.9% | [5] 4.25% | [6] -23.3%

COC(=O)Cc1oc(=O)n(-c2ccccc2)c(=O)c1C(=O)OC
inactive: [1] 6.75% | [2] -3.05% | [3] 2.05% | [4] -10.5% | [5] 10.1% | [6] -3.6%

O=C1C(c2ccccc2)=C(c2ccccc2)C(c2ccc(Sc3ccc(C4=C(c5ccccc5)C(=O)C(c5ccccc5)=C4c4ccccc4)cc3)cc2)=C1c1ccccc1
inactive: [1] 12.9% | [2] 22.6% | [3] 30.6% | [4] 15.7% | [5] -1.2% | [6] 24.2%

COC(=O)CC(C)N(c1ccc(OC)cc1)S(=O)(=O)c1ccc(C)cc1 (stereo unspecified)
inactive: [1] 18.4% | [2] 4.05% | [3] 14.3% | [4] -46% | [5] 17.6% | [6] 10.3%

CS(=O)CC(=N\N)/C(CS(C)=O)=N/N (stereo unspecified)
inactive: [1] -60% | [2] -20.8% | [3] -19.7% | [4] -21.4% | [5] -1.15% | [6] -5.75%

CC(=O)Nc1ccc(S(=O)(=O)N/N=C/C(=O)O)cc1
inactive: [1] -15.6% | [2] -32.4% | [3] -40% | [4] -22.4% | [5] 5.4% | [6] -16.6%

O=C1c2ccccc2C(=O)N1[C@@H](Cc1ccccc1)C(=O)n1cccc1CO
inactive: [1] 14.8% | [2] 21.4% | [3] 20.8% | [4] 25.5% | [5] 28.9% | [6] 10.9%

NNC(=S)NC1CCCCC1
inactive: [1] 29.8% | [2] -4.45% | [3] 29.8% | [4] 12.2% | [5] 16.9% | [6] 36%

CCc1ccccc1NC(=O)C1=C(C)NC(C)=C(C(=O)Nc2ccccc2CC)C1c1ccc2c(c1)OCO2
inactive: [1] -9.35% | [2] 3.6% | [3] -2.4% | [4] -7.8% | [5] -0.75% | [6] -4%

C=CCCC1(C)OC(C)C(C)O1 (stereo unspecified)
inactive: [1] 8.75% | [2] 3.65% | [3] -0.95% | [4] -33% | [5] -5.85% | [6] -4.9%

CCOC(NC(C)=O)C(O)c1ccc(Cl)cc1 (stereo unspecified)
inactive: [1] 20.1% | [2] 11.2% | [3] 13.1% | [4] -41.5% | [5] -9.9% | [6] 18.2%

c1ccc(C(=NN(CCCCN(N=C(c2ccccc2)c2ccccc2)c2ccccc2)c2ccccc2)c2ccccc2)cc1
inactive: [1] 28.6% | [2] 21.4% | [3] -11.6% | [4] 6.4% | [5] 0.05% | [6] 19.9%

COC1NC(=O)Oc2ccccc21 (stereo unspecified)
inactive: [1] -6.25% | [2] 29.5% | [3] -8.95% | [4] -3.3% | [5] -12.5% | [6] -19.4%

Nc1nc(N)nc(CCCCc2nc(N)nc(N)n2)n1
inactive: [1] -28.1% | [2] -16% | [3] -14.3% | [4] -15.7% | [5] -59.5% | [6] -21.5%

CCOC(=O)c1cc2cc(C)cc(C(=O)c3ccc([N+](=O)[O-])cc3)c2[nH]1
inactive: [1] 15.1% | [2] 25.4% | [3] 30.6% | [4] 4.15% | [5] -0.55% | [6] -16.3%

CCOC(=O)NC(C)(C)CC(C)(C)C
inactive: [1] -0.6% | [2] -17.6% | [3] -4.7% | [4] 11.9% | [5] -18.6% | [6] 17.4%

Cn1c(=O)c2c(no[n+]2[O-])c2ccccc21
inactive: [1] 18.1% | [2] 15.7% | [3] 8.05% | [4] 14.1% | [5] 21.1% | [6] 22.4%

CCOC(=O)C(C#N)C1=CC(=O)C(=O)c2ccc(OC)cc21 (stereo unspecified)
inactive: [1] 14% | [2] 11.3% | [3] -5.5% | [4] 27.9% | [5] -9.95% | [6] 9.1%

Cc1cncc(C)c1
inactive: [1] 17.6% | [2] -22.1% | [3] 5.6% | [4] -6.85% | [5] 7.2% | [6] 8.5%

CCN(/C=C/C=C(C#N)C#N)CC
inactive: [1] 6.05% | [2] -5.3% | [3] -9.05% | [4] -15.8% | [5] 6.35% | [6] -12.7%

c1csc(CNc2cccc3ccccc23)c1
inactive: [1] 54.5% | [2] 25% | [3] 31.6% | [4] -22.1% | [5] 13.6% | [6] 28%

COc1cc([N+](=O)[O-])cc(C(C)=O)c1O
inactive: [1] 17.9% | [2] 37.2% | [3] 31.5% | [4] 2.45% | [5] 15.1% | [6] 38.5%

CN1CCC(c2ccccc2)(c2ccccc2)C(O)C1 (stereo unspecified)
inactive: [1] 1.15% | [2] -0.45% | [3] 13.7% | [4] 4.35% | [5] 3.3% | [6] 4.7%

COC(=O)C1C(=O)CC2CCCCC21 (stereo unspecified)
inactive: [1] 2.75% | [2] -19.6% | [3] -13.9% | [4] 20.6% | [5] -22.3% | [6] 16.8%
